PubChem BioAssay (Tox21)
Values joined by “and” are separate entries in the source; they are usually repeats but may differ in a detail not shown here. Identical values can stand only once. Results filed as inconclusive are left out. A call without a number means that no potency is given here. Active and inactive are the calls of the source. Unless noted, the call rests on the fitted dose curve; in most records, active means well fitted curve in the direction sought with a large enough effect in the repeat runs; inconclusive means weak or mixed curves; inactive means no such curve, though single readings can be large; an effect the other way counts as inactive or inconclusive.

How the values were obtained:
[1] = target: Acetylcholinesterase (Homo sapiens) (UniProt P22303); assay: Acetylcholinesterase (AChE) small molecule antagonists: colormetric cell-based qHTS assay (AID 1347395; calls by dose curve; further: nearly all actives have a fitted effect of over 30% in size)
How it was run: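 Neuroblastoma line SH-SY5Y supplied the enzyme; cells were preincubated with compound for 30 min at 37 C and 5% CO2. Acetylthiocholine with DTNB was then added for 90 min at 37 C, and thiocholine was measured by colour.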

[2] = target: Acetylcholinesterase (Homo sapiens) (UniProt P22303); assay: Acetylcholinesterase (AChE) small molecule antagonists: enzyme-based qHTS assay (AID 1347397; calls by dose curve; further: nearly all actives have a fitted effect of over 55% in size); details: Potency: AChE enzyme activity inhibition
How it was run: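 Enzyme inhibition was scored from DTNB-detected thiocholine formed by recombinant human AChE acting on acetylthiocholine. The 30 min compound preincubation and 10 min substrate reaction were both run at room temperature, with DMSO as vehicle control.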

[3] = target: Acetylcholinesterase (Homo sapiens) (UniProt P22303); assay: Acetylcholinesterase (AChE) small molecule antagonists: fluorescence cell-based qHTS assay (AID 1347398; calls by dose curve; further: nearly all actives have a fitted effect of over 50% in size); details: Potency: AChE activity
How it was run: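 Endogenous acetylcholinesterase of SH-SY5Y neuroblastoma cells is measured in situ. After overnight attachment and 30 min compound exposure, cells receive acetylthiocholine and Thiolite Green; fluorescence is read after 40 min at room temperature.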

[4] = target: Acetylcholinesterase (Homo sapiens) (UniProt P22303); assay: Acetylcholinesterase (AChE) small molecule antagonists: enzyme-based qHTS assay with human liver microsomes (AID 1347399; calls by dose curve; further: nearly all actives have a fitted effect of over 60% in size); details: Potency: qHTS inhibition
How it was run: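 Recombinant human AChE (50 mU/mL in the enzyme mix) and human liver microsomes (0.25 mg/mL final) were preincubated with compound and NADPH (0.25 mg/mL final) for 30 min at 37 C. Acetylthiocholine/DTNB was then added; thiocholine was read colorimetrically after 10 min at room temperature.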

[5] = target: Cytochrome P450 2D6 (Homo sapiens) (UniProt P10635); assay: Cytochrome P450 Family 2 Subfamily D Member 6 (CYP2D6) small molecule antagonists: luciferase reporter qHTS assay (AID 1671196); further: nearly all actives have a fitted effect of over 50% in size
How it was run: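 Cell-free P450-Glo system: CYP2D6 with proluciferin substrate was pre-incubated with compound for 10 min, then reacted with NADPH regeneration for 1 h at room temperature. Luciferin product was detected after 20 min, and data were reported as relative luminescence units.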

[6] = target: Cytochrome P450 2C19 (Homo sapiens) (UniProt P33261); assay: Cytochrome P450 Family 2 Subfamily C Member 19 (CYP2C19) small molecule antagonists: luciferase reporter qHTS assay (AID 1671197); further: nearly all actives have a fitted effect of over 65% in size
How it was run: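 Luminescent readout of CYP2C19 activity: luciferin product detected 20 min after adding detection reagent. Before that, compound and enzyme-substrate mix preincubated 10 min at room temperature; NADPH-regenerating system started a 1 h, 37C reaction. Ketoconazole as positive control.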

[7] = target: Cytochrome P450 2C9 (Homo sapiens) (UniProt P11712); assay: Cytochrome P450 Family 2 Subfamily C Member 9 (CYP2C9) small molecule antagonists: luciferase reporter qHTS assay (AID 1671198); further: nearly all actives have a fitted effect of over 50% in size
How it was run: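 P450-Glo proluciferin substrate with CYP2C9 enzyme; 10 min RT preincubation, then NADPH regeneration 1 h at 37C; luciferin detection reagent 20 min RT, luminescence in relative luminescence units.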

[8] = target: Cytochrome P450 1A2 (Homo sapiens) (UniProt P05177); assay: Cytochrome P450 Family 1 Subfamily A Member 2 (CYP1A2) small molecule antagonists: luciferase reporter qHTS assay (AID 1671199); further: nearly all actives have a fitted effect of over 50% in size
How it was run: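 P450-Glo CYP1A2 enzyme–proluciferin substrate mix with compound 10 min at room temperature, then NADPH regeneration 1 h at room temperature. Luciferin detection reagent added, luminescence read after 20 min; furafylline positive control.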

[9] = target: Voltage-gated inwardly rectifying potassium channel KCNH2 (Homo sapiens) (UniProt Q12809); assay: Human Ether-a-go-go-Related Gene (hERG) channel small molecule antagonists: fluorescence cell-based qHTS assay (AID 1671200); further: nearly all actives have a fitted effect of over 50% in size
How it was run: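 Measured: Tl+ flux via fluorescence (480/540 nm) in hERG-expressing U2OS cells after 1 h dye loading at room temperature.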

[10] = target: Cytochrome P450 3A4 (Homo sapiens) (UniProt P08684); assay: Cytochrome P450 Family 3 Subfamily A Member 4 (CYP3A4) small molecule antagonists: luciferase reporter qHTS assay (AID 1671201); further: nearly all actives have a fitted effect of over 50% in size
How it was run: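 Setup: enzyme-substrate mix, compound pin transfer, 10 min RT. Reaction: NADPH regeneration solution, 1 h RT. Readout: detection reagent stops turnover, luminescence measured after 20 min, expressed in relative luminescence units.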
Potency means the concentration at half of the fitted maximal effect.

Chain of Cytochrome P450 3A4 (Homo sapiens) (P08684 whole entry, looked up): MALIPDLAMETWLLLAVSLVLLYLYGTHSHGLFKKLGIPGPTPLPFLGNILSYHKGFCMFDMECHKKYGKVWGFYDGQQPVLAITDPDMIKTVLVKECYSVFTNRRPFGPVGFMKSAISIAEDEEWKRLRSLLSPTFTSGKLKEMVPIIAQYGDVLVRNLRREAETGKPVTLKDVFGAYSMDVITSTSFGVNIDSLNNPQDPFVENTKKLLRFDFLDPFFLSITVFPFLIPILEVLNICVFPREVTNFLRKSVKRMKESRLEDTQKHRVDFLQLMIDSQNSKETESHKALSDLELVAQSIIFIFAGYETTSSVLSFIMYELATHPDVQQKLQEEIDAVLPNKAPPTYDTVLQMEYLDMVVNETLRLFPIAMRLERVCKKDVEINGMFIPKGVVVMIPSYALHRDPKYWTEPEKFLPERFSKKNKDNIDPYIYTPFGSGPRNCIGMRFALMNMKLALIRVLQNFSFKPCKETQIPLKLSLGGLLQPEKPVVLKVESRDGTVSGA
Chain of Cytochrome P450 2D6 (Homo sapiens) (P10635 whole entry, looked up): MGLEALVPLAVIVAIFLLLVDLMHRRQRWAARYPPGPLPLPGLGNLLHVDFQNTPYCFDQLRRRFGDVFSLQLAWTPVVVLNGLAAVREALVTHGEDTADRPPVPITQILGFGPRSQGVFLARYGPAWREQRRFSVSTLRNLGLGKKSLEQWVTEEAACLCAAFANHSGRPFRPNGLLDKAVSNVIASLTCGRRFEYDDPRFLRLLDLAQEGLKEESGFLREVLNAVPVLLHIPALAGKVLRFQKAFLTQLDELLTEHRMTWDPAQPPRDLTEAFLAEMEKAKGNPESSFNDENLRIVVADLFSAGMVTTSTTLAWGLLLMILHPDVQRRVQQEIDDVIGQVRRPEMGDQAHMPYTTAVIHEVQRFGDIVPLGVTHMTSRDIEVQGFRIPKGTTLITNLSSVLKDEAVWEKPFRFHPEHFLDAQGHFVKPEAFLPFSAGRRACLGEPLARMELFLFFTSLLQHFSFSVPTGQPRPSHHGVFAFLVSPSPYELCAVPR
Chain of Cytochrome P450 2C9 (Homo sapiens) (P11712 whole entry, looked up): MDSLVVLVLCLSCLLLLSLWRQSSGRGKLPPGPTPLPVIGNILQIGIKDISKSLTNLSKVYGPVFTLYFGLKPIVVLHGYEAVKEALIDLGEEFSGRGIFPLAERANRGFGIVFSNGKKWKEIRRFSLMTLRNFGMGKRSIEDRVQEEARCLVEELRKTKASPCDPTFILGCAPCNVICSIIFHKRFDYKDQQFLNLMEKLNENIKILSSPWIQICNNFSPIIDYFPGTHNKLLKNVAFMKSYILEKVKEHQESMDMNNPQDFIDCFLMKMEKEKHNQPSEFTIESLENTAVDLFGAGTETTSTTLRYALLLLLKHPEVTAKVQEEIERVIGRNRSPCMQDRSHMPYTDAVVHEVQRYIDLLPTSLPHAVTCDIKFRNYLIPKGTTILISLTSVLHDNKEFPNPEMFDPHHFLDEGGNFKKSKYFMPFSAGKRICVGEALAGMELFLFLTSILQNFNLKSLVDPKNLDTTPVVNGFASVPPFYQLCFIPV
Chain of Cytochrome P450 2C19 (Homo sapiens) (P33261 whole entry, looked up): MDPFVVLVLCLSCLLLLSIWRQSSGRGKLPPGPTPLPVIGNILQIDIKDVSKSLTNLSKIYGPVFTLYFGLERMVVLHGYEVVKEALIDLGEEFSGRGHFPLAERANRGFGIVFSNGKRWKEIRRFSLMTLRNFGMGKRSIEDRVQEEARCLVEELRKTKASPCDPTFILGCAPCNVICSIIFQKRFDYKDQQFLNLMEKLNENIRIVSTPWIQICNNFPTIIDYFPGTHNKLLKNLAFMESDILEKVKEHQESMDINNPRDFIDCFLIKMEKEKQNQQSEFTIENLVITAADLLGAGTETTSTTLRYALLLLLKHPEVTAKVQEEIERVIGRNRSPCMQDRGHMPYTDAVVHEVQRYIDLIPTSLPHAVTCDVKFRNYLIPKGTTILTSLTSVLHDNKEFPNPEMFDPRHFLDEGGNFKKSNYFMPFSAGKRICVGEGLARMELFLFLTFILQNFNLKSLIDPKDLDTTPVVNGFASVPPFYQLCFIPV
Chain of Cytochrome P450 1A2 (Homo sapiens) (P05177 whole entry, looked up): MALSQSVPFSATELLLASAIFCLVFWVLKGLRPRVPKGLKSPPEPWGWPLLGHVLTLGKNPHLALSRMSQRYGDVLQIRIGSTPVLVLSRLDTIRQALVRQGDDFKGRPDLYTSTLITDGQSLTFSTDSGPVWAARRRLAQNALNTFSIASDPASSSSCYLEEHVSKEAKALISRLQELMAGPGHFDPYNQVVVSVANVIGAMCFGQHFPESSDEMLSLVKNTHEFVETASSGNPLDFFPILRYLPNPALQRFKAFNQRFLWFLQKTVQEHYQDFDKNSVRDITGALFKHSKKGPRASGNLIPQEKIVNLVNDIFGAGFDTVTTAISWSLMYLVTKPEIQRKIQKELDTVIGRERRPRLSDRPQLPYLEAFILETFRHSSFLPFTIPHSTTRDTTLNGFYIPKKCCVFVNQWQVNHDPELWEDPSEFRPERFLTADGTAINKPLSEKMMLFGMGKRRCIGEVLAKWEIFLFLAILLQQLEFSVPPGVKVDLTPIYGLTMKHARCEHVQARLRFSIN
Chain of Acetylcholinesterase (Homo sapiens) (P22303 whole entry, looked up): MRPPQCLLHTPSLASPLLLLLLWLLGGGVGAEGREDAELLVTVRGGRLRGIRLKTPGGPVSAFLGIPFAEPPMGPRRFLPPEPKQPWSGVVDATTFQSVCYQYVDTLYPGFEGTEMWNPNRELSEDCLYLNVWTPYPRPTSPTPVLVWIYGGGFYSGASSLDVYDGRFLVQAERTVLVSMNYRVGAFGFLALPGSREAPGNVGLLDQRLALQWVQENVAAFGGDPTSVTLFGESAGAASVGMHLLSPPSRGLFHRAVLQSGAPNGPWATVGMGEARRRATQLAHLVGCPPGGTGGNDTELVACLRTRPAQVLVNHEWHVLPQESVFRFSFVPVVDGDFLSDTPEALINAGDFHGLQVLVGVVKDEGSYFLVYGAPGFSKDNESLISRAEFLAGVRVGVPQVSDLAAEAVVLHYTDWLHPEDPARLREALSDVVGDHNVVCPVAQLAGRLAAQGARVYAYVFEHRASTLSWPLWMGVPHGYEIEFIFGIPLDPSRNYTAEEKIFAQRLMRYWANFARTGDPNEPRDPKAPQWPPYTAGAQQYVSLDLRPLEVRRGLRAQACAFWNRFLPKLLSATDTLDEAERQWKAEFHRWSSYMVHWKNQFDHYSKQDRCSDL
Chain of Voltage-gated inwardly rectifying potassium channel KCNH2 (Homo sapiens) (Q12809 whole entry, looked up): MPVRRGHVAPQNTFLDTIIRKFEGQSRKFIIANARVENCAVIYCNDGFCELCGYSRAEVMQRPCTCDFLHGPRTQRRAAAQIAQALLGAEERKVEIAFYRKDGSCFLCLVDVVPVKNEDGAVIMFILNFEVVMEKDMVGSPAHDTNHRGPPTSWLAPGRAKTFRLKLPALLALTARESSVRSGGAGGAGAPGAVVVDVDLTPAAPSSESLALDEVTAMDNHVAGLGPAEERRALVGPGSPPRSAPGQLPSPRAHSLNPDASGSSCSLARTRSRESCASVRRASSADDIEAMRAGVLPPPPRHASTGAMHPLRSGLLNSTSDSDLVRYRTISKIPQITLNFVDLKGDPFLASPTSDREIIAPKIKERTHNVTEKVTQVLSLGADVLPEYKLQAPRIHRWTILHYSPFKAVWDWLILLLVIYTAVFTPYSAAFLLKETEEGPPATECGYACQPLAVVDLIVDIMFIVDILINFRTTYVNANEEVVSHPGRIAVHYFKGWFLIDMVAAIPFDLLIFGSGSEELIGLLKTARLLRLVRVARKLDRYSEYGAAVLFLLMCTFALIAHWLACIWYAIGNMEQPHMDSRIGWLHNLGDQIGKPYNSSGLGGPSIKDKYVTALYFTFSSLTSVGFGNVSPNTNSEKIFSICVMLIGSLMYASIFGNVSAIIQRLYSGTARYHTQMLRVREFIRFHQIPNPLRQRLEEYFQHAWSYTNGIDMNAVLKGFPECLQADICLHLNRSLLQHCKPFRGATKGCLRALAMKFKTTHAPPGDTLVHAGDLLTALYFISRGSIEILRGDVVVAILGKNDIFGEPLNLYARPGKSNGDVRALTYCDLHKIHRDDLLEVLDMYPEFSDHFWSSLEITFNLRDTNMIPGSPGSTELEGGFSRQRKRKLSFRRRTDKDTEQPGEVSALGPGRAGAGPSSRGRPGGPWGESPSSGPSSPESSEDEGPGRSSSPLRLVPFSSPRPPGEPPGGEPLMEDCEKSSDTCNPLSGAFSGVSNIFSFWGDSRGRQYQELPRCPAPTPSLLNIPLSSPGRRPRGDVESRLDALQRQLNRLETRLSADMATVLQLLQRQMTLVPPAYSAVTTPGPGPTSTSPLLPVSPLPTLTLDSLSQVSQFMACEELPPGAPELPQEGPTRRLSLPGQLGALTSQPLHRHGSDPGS

SMILES	Potency [1]	Potency [2]	Potency [3]	Potency [4]	Potency [5]	Potency [6]	Potency [7]	Potency [8]	Potency [9]	Potency [10]
COc1ccc(-c2ccccc2)cc1NNC(=O)OC(C)C	inactive	inactive	inactive	inactive	0.83 µM (active)	0.262 µM (active)	2.62 µM (active)	5.88 µM (active)	inactive	1.04 µM (active)
COc1cc(CC(C)N)cc2c1OCO2 (configuration not stated)	inactive	inactive	inactive	inactive	2.09 µM (active)	inactive	inactive	74.1 µM (active)	inactive	inactive
CC(=O)C(C)(C)C	inactive	inactive	inactive	inactive	inactive	inactive	inactive	37 µM (active)	inactive	inactive
CC(Cl)C(C)Cl (configuration not stated)	inactive	inactive	inactive	inactive	inactive	inactive	inactive	inactive	inactive	inactive
COC(=O)c1cncn1C(C)c1ccccc1 (configuration not stated)	inactive	inactive	inactive	inactive	8.71 µM (active)	3.89 µM (active)	27.5 µM (active)	inactive	inactive	0.309 µM (active)
ClCC(Br)CBr (configuration not stated)	inactive	inactive	inactive	inactive	inactive	inactive	inactive		inactive	
CNP(=O)(OC)Oc1ccc(C(C)(C)C)cc1Cl (configuration not stated)	71 µM (active)	79.6 µM (active)	31.7 µM (active)	inactive	71 µM (active)	8.94 µM (active)	35.6 µM (active)	35.6 µM (active)		inactive
O=C(CCl)c1ccc(Cl)cc1Cl	inactive	inactive	inactive	inactive	39.8 µM (active) and 38.9 µM (active)	17.8 µM (active) and 9.77 µM (active)	12.6 µM (active) and 17.4 µM (active)	35.4 µM (active) and 12.9 µM (active)		inactive
O=C(NC(=O)c1c(F)cccc1F)Nc1ccc(OC(F)(F)C(F)OC(F)(F)F)c(Cl)c1 (configuration not stated)	inactive	inactive	inactive	inactive	inactive	inactive	19.5 µM (active)		inactive	
BrCCCCBr	inactive	inactive	inactive	inactive	inactive	inactive	inactive		inactive	
Cc1ccc(-c2c(Cl)nc(C#N)n2S(=O)(=O)N(C)C)cc1	inactive	inactive	inactive	inactive	inactive	79.6 µM (active)	11.2 µM (active)	22.4 µM (active)	inactive	inactive
Cl/C=C\Cl	inactive	inactive	inactive	inactive	inactive	inactive	inactive	inactive	inactive	inactive
O=[N+]([O-])C(Br)(CO)CO	79.6 µM (active)	63.3 µM (active)	inactive	71 µM (active)	inactive	6.33 µM (active)	5.03 µM (active)	17.8 µM (active)	inactive	inactive
CCCCCCC#N	inactive	inactive	inactive	inactive	38.7 µM (active)	68.8 µM (active)	inactive	38.7 µM (active)	inactive	inactive
OC(c1ccc(Cl)cc1)(c1ccc(Cl)cc1)c1cccnc1	inactive	inactive	inactive	inactive	11.2 µM (active)	0.0796 µM (active)	0.448 µM (active)	35.6 µM (active)	34.7 µM (active)	2.24 µM (active)
CC(=O)[C@H]1CC[C@H]2[C@@H]3CC[C@H]4C[C@](C)(O)CC[C@]4(C)[C@H]3CC[C@]12C	inactive	inactive	inactive	inactive	inactive	inactive	inactive		inactive	inactive
O=C(OC1CCCCC1)c1ccccc1C(=O)OC1CCCCC1	inactive	inactive	inactive	inactive	inactive	33.4 µM (active)	26.5 µM (active)	37.5 µM (active)		11.9 µM (active)
COP(=O)(OC)O/C(=C/Cl)c1cc(Cl)c(Cl)cc1Cl	42.2 µM (active)	inactive	37.6 µM (active)	inactive	33.5 µM (active)	5.31 µM (active)	23.7 µM (active)	2.66 µM (active)	inactive	inactive
O=S(=O)(O)C(F)(F)C(F)(F)C(F)(F)C(F)(F)F	inactive	inactive	inactive	inactive	59.8 µM (active)	33.6 µM (active)	17.9 µM (active)		inactive	
c1ccoc1	inactive	inactive	inactive	inactive	inactive	inactive	inactive	inactive		inactive
C=CC(=O)OCCCCO	inactive	inactive	inactive	inactive	inactive	inactive	inactive		inactive	inactive
O=C=Nc1ccc(Cl)cc1	inactive	inactive	inactive	inactive	inactive	2 µM (active)	7.96 µM (active)		inactive	
Cc1ccccc1CCl	inactive	inactive	inactive	inactive	inactive	inactive		inactive	inactive	inactive
COC1=CC(=O)O[C@@H](CCc2ccccc2)C1	inactive	inactive	inactive	inactive	inactive	5.87 µM (active)	33 µM (active)		inactive	inactive

SMILES	Potency [1]	Potency [2]	Potency [3]	Potency [4]	Potency [5]	Potency [6]	Potency [7]	Potency [8]	Potency [9]	Potency [10]
C[C@H]1CNCCc2ccc(Cl)cc21	inactive	inactive	inactive	inactive	1.38 µM (active)	inactive		inactive	inactive	
CC(=O)NC1CCSC1=O (configuration not stated)	inactive	inactive	inactive	inactive	inactive	inactive		inactive	inactive	inactive
N#C/C(N)=C(/N)C#N	inactive	inactive	inactive	inactive	inactive	30.8 µM (active)		21.8 µM (active)	inactive	
C=CCCl	inactive	inactive	inactive	inactive	inactive	inactive	inactive		inactive	inactive
Clc1cc(Cl)c(Cl)c(Cl)c1	inactive	inactive	inactive	inactive	inactive	inactive	inactive		inactive	inactive
O=Cc1ccc2c(c1)OCO2	inactive	inactive	inactive	inactive	inactive	inactive		31.3 µM (active)	inactive	inactive
O=C(CBr)Nc1ccc(Cl)cc1C(=O)c1ccccc1F	inactive	inactive	inactive	inactive	inactive	1.95 µM (active)		13.8 µM (active)	inactive	inactive
C=CCOC(C)=O	inactive	inactive	inactive	inactive	inactive	70 µM (active)	55.6 µM (active)		inactive	inactive
NC(=O)C(Cl)(Cl)Cl	inactive	inactive	inactive	inactive	inactive	inactive	inactive			inactive
O=C(O)C(F)(F)C(F)(F)C(F)(F)C(F)(F)C(F)(F)C(F)(F)C(F)(F)C(F)(F)C(F)(F)C(F)(F)F	inactive	inactive	inactive	inactive	inactive	inactive		inactive	inactive	inactive
C=CC(=O)OC(C)(C)C	inactive	inactive	inactive	inactive	inactive	30.6 µM (active)		2.43 µM (active)	inactive	
CC1Sc2c(C(=O)O)c(=O)c3cc(F)c(N4CCNCC4)cc3n21 (configuration not stated)	inactive	inactive	inactive	inactive	inactive	inactive		inactive	inactive	inactive
N#Cc1ccc(Cl)cc1	inactive	inactive	inactive	inactive	inactive	inactive		inactive	inactive	inactive
CCCCCCCCOC(=O)c1ccc(C(=O)OCCCCCCCC)c(C(=O)OCCCCCCCC)c1	inactive	inactive	inactive	inactive	inactive	80.6 µM (active)		inactive	inactive	inactive
ClCCCCBr	inactive	inactive	inactive	inactive	inactive	inactive		inactive	inactive	inactive
O=C(O)C(F)(F)C(F)(F)C(F)(F)C(F)(F)C(F)(F)C(F)(F)C(F)(F)C(F)(F)C(F)(F)F	inactive	inactive	inactive	inactive	inactive	inactive		inactive	inactive	inactive
COCC(C)N(C(=O)CCl)c1c(C)csc1C (configuration not stated)	inactive	inactive	inactive	inactive	inactive	6.33 µM (active)	7.96 µM (active)		inactive	inactive
O=[N+]([O-])c1cc(C(F)(F)F)cc([N+](=O)[O-])c1Cl	inactive	inactive	inactive	inactive	17.9 µM (active)	40.1 µM (active)	17.9 µM (active)			inactive
Oc1ccc(Cl)c(Cl)c1Cl	inactive	inactive	inactive	inactive	inactive	26.1 µM (active)		26.1 µM (active)	inactive	
Cc1ccc(N)cc1C	inactive	inactive	inactive	inactive	5.07 µM (active)	28.5 µM (active)		4.52 µM (active)	inactive	
CCOP(O)OCC	inactive	inactive	inactive	inactive	inactive	inactive		inactive	inactive	inactive
S=C=NCc1ccccc1	inactive	inactive	inactive	inactive	28.6 µM (active)	5.08 µM (active)		28.6 µM (active)	inactive	20.2 µM (active)
CCOC(=O)CBr	inactive	inactive	inactive	inactive	40.1 µM (active)	40.1 µM (active)		63.6 µM (active)	inactive	inactive
